This note sets out measurements from PubChem BioAssay (NCI).

Several values for one entry are separate records, joined by “and”; a condition that tells them apart may be missing. Identical values can stand only once. About 83,000 compounds went through this panel and 20% of them were active in at least one assay; those are over-represented in the sample as a whole.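 Single-dose data. Exposure time 48 hours. Values below 10 considered active.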 A number with no mark means an inactive call. Activity calls are given as the source filed them.

For one test, the system named is MOLT-4 leukemia. Briefly: NCI-60 one-dose screen, 48 h (100 = growth as untreated, 0 = no growth, -100 = all killed). The note with it: 0.01 µM. On the procedure: Growth inhibition of the MOLT-4 human tumor cell line is measured as a screen for anti-cancer activity. Cells are grown in 96 well plates and exposed to the test compound for 48 hours. Compounds are tested at a single concentration, which is 10^-5 M for most compounds. The reported endpoint is percent growth (GI% or GIPRCNT), where numbers from 0 - 100% represent growth inhibition, and numbers from -100% - 0 represent cell death. For example, a value of 40 represents 60% growth inhibition. A value of 0 means no net growth occurred over the course of the experiment. A value of -40 indicates 40% of cells at the beginning of the experiment died by the end of the experiment. A value of -100 means all cells are dead at the end of the experiment.
NCI-60 Human Tumor Cell Lines Screen was performed using the standard one-dose NCI protocol, which is described in more detail at https://dtp.cancer.gov/discovery_development/nci-60/default.htm.
Compounds with GIPRCNT values below 10 were considered active. Activity score was based on GIPRCNT using the following formula: […]
Score is 0 for GIPRCNT values of 100 or above, 50 for GIPRCNT values of 0, and 100 for GIPRCNT values of -100.
Turning to `CC(=O)O[C@H]1C(=O)[C@@]2(C)[C@H]([C@H](OC(=O)c3ccccc3)[C@]3(O)C[C@H](OC(=O)[C@H](O)[C@@H](NC(=O)c4ccccc4)c4ccccc4)C(C)=C1C3(C)C)[C@]1(OC(C)=O)CO[C@@H]1C[C@@H]2O`, the growth was 48.2%.

The same test, now with this note: 10 µM.
Consider `S=P(N1CC1)(N1CC1)N1CC1`, for which the growth is 98.2% and 61.8%.

Regarding `CC(=O)O[C@H]1C(=O)[C@@]2(C)[C@H]([C@H](OC(=O)c3ccccc3)[C@]3(O)C[C@H](OC(=O)[C@H](O)[C@@H](NC(=O)c4ccccc4)c4ccccc4)C(C)=C1C3(C)C)[C@]1(OC(C)=O)CO[C@@H]1C[C@@H]2O`, the growth is 22.8%.

Still in this test, the particulars now being: 10 µM unless noted.
Take `COc1cccc(C(c2cc3c(cc2O)OCO3)N2CCOCC2)c1OC` (stereo not given): the growth was 96%. Still for that read-out and setting: then `Cc1cc(C)c(N2C(=O)CC(Sc3ccccc3N)C2=O)c(C)c1` (stereo not given), with 76.5%; and `COc1ccc2oc(-c3ccc(Cl)cc3)c(N3CCN(C)CC3)c2c1`, with 12.5%. Same read-out and setting: then `CC1CCC2(C(=O)O)CCC3(C)C(=CCC4C5(C)CC(O)C(O)C(C)(CO)C5C(O)CC43C)C2C1C` (stereo not given), with 113%. With `COc1ccc(C(C#N)=C2C=CC(=NO)C=C2)cc1`, the growth is 58.4%. Still for that read-out and setting: the same measure for `CC[C@@]1(OC(=O)CN(C)C)C(=O)OCc2c1cc1n(c2=O)Cc2cc3c(N)cccc3nc2-1`: -0.423% (active); for `CN(C)CCNc1cccc2sc3ccc(O)cc3c(=O)c12`: 14.3%.

Consider `Cn1ncc2cc3c(Nc4ccc(Cl)cc4)cccc3nc21`, for which the growth is 89%.

`Cn1c2nc3ccccc3c-2nc2ccccc21`: the growth is 97.9% and 96.7%.

For `Cc1cc(O)c2c(c1O)C(=O)C13C(=C2O)C(=O)C2C(O)C1C1C(O)C3C(=O)C3=C(O)c4c(O)cc(C)c(O)c4C(=O)C321` (stereo not given), the growth was 8.98% (active). In the case of `CCOC(=O)[C@]1(Br)CC[C@@]1(Br)C(=O)OCC`, the growth was 36.8%.

Turning to `NCc1c(O)ccc2ccccc12`, the growth is 93.3%. Same read-out and setting: then `ClCCn1c(CCl)nc2ccc(Cl)cc21`, with -52.7% (active).

As to `COc1cc(N)ccc1Nc1c2ccccc2nc2ccccc12`, the growth was 2.72% (active).

Consider `COc1ccc2c(c1)[nH]c1c(/C=C/c3ccccc3)nccc12`, for which the growth is 48%. Same read-out and setting: then `Cc1cc(Cl)ccc1NC(=O)/C(Cl)=C1/Sc2ccccc2NC1=O`, with 83.5%; and `O=C1c2cccc3cc([N+](=O)[O-])cc(c23)C(=O)N1CCN1CCCC1`, with -17.9% (active). On the same count and under the same terms, the same measure for `CN(CC(=O)O)c1ccc(/C=C/c2ccnc3ccccc23)cc1`: 34.4%; for `O=C(NC(=S)Nc1ccccn1)c1ccccc1`: 93.1%; for `S=C1SCN(CCc2ccccc2)CN1CCc1ccccc1`: 76.8%. On the same count and under the same terms, then `CN(C)c1ccc(/C=C/c2ccnc3ccccc23)cc1N`, with 54.8%. Regarding `O=C1C=CC(=O)N1c1ccc(N2C(=O)C=CC2=O)cc1`, the growth is -9.11% (active). The same measure, in the same setting: the same measure for `CCC(C)(c1ccc(O)c(C)c1)c1ccc(O)c(C)c1`: 130%; for `Cc1cc(N=C2C=CC(=[N+](C)C)C=C2)c(N)cc1N`: 91.3%; for `COc1ccc(N)c2c1C(=O)c1ccccc1C2=O`: 67%. The same measure, in the same setting: the same measure for `N#C/C(=C/N1C(=O)/C(=C/c2ccc([N+](=O)[O-])cc2)SC1=S)c1nc2ccccc2s1`: 78.8%; for `O=[N+]([O-])c1cc(S(=O)(=O)Nc2ccccc2)ccc1Cl`: 89%; for `O=Nc1ccc(Nc2ccccc2)cc1`: 15%. `O=C1c2ccccc2CCC1(Br)Br`: the growth is -13.4% (active).

In the case of `O=C(O)c1ccccc1.[Ag]`, the growth is 102%. Consider `CCC(=O)Oc1ccc(/C=N/NC(N)=S)nc1`, for which the growth is 10.8%. Consider `Cc1c(-c2ccccc2)[nH]c2ccccc12`, for which the growth is 99.6%.

Consider `Nc1nc(N)c2cc(Sc3ccc4ccccc4c3)ccc2n1`, for which the growth is 18.4%. For `C=C1N(C)c2ccc(Cl)cc2C1(C)C`, the growth is 35.8%. With `O=S(=O)(c1cc(Cl)ccc1O)c1cc(Cl)ccc1O`, the growth is 90.2%. Same read-out and setting: then `N#CC(=C1C=CC(=NO)C=C1)c1ccccc1`, with 19.2%.

Still in this test, the particulars now being: 100 µM.
For `S=P(N1CC1)(N1CC1)N1CC1`, the growth is 22.6%.
